Records with an inconclusive call do not appear. Active and inactive are the calls of the source. Calls come from the whole dose curve; as a rule, active = well fitted inhibition curve with a large enough effect; inconclusive = small, poorly fitted or top-dose-only effect; inactive = no such curve, though single readings can be large or run the other way.
Potency is the fitted concentration of half-maximal effect.

The test is described as follows: BET inhibitor-based combinations targeting novel dependencies in MECOM-rearranged (r) AML: MV-4-11 cell line (AID 2202233). Note: nearly all actives have a fitted effect of over 45% in size. As to conditions: MV-4-11 AML viability, CellTiter-Glo luminescence, 48 h; series mostly up to 46 µM; viability, % of control: at the top concentration. The source says:
Ecotropic viral insertion site 1 (EVI1) is located on chromosome 3q26.2 as part of the MECOM (MDS and EVI1 complex) locus. Under normal hematopoiesis, EVI1 is a regulator of hematopoietic stem cell maintenance and self-renewal and EVI1 levels decrease as the cells differentiate. In approximately 5-10% of de novo acute myeloid leukemia (AML) EVI1 is aberrantly expressed, including Chromosomal inv(3)(q21;q26.2) or t(3;3)(q21;q26.2) alterations (MECOM-r) that account for about 50% of AML with EVI1 overexpression 31. AMLs with high levels of EVI1 have a poor prognosis and an overall survival time averaging between 10-14 months. EVI1 overexpression confers resistance in leukemia cells, highlighting the need to develop new targeted therapies for EVI1 overexpressing AMLs. Here, we performed an unbiased chemical drug screening by evaluating the single agent activity of a collection of 2,480 oncology-focused, approved and investigational drugs (NCATS Mechanism Interrogation Plates, MIPE v5.0) against a panel of seven AML cell lines. These included four MECOM-r cell-lines (AML-191, AML-194, UCSD-AML1 and HNT-34) and three non-MECOM-r AMLs (MV4-11, OCI-AML3 and SET-2). Exploiting the mechanistic redundancy built in the library, we identified target-level sensitivities in MECOM-r AML cells and relative activity as compared to other AML subtypes.
A collection of 2480 mechanistically annotated dugs (MIPE v5.0) was used to screen four 3q26.2 rearranged AML cell lines and three non-3q26.2 rearranged AML cell lines. This library purposely exploits redundancy by including multiple inhibitors of key onco-targets, while simultaneously encompassing mechanistic diversity, targeting more than 800 distinct mechanisms of action. Briefly, cells were seeded in 5 uL of growth media using a Multidrop Combi dispenser into 1536 well white polystyrene tissue culture treated plates (Corning) at a density of 500cells/well. For each cell-line, for each of the 2480 drugs in MIPE v5.0 library, an 11-point dose curve was generated via a 1536 pin-tool. Plates were incubated for 48 hr at standard incubator conditions, covered by a stainless steel gasketed lid to prevent evaporation. Cell viability was determined by luminescence based, Cell Titer Glo assay (Promega). In detail, 3 uL of Cell Titer Glo were added to each well and plates were incubated at room temperature for 15 min with a stainless-steel lid in place. Luminescence readings were taken using a Viewlux (PerkinElmer) with a 2 s exposure time per plate. Compound dose-response curves were normalized to DMSO and empty well controls on each plate. Quantitative drug activity data from dose-response curves was determined utilizing area Under the Curve (AUC) and Z-transformed AUC (Z-AUC, a mean-centering transformation applied to each individual cell-line screened).
In the case of `CC(C)(C)C[C@H]1N[C@@H](C(=O)NC2CCC(O)CC2)[C@H](c2cccc(Cl)c2F)[C@@]12C(=O)Nc1cc(Cl)ccc12` (stereo not given in full), the Potency is 0.742 µM (active).

Consider `Cc1nc2ccc(CN(C)c3ccc(C(=O)N[C@@H](CCC(=O)O)C(=O)O)s3)cc2c(=O)[nH]1`, for which the Potency is 0.0468 µM (active).

In the case of `Nc1nc(F)nc2c1ncn2[C@@H]1O[C@H](COP(=O)(O)O)[C@@H](O)[C@@H]1O`, the Potency is 11.8 µM (active).

For `C[C@]12CCCN1CC1=NNC(=O)c3cc(F)cc4[nH]c2c1c34`, the Potency was 2.63 µM (active).

Consider `COc1ccc(-c2cc(C(O)C3CCCCN3)c3ccccc3n2)cc1` (stereo not given), for which the Potency was 2.95 µM (active).

As to `CC/C(=C(/c1ccc(O)cc1)c1ccc(OCCNC)cc1)c1ccccc1`, the Potency is 8.33 µM (active).

With `c1ccc2[nH]c(-c3cscn3)nc2c1`, the “viability, % of control” value is 113% (inactive).

With `C#Cc1cccc(Nc2ncnc3cc(OCCOC)c(OCCOC)cc23)c1`, the Potency is 5.9 µM (active).

For the molecule `O=C(CO)N1CCC(c2[nH]nc(-c3ccc(Cl)cc3)c2-c2ccncn2)CC1`, the “viability, % of control” value is 101% (inactive).

Regarding `NCC(=O)Nc1cncc(-c2nn3c(=O)cc(N4CCNCC4)nc3s2)c1`, the “viability, % of control” value is 55% (inactive).

In the case of `CC(C)C1CCC(C(=O)N[C@H](Cc2ccccc2)C(=O)O)CC1` (stereo not given in full), the “viability, % of control” value was 136% (inactive).

Turning to `CN[C@@H]1[C@@H](O)[C@@H](O[C@@H]2[C@@H](O)[C@H](O[C@H]3O[C@H](CN)[C@@H](O)[C@H](O)[C@H]3O)[C@@H](N)C[C@H]2NC(=O)C(O)CN)OC[C@]1(C)O` (stereo not given in full), the “viability, % of control” value was 159% (inactive).

Regarding `COc1cc(OCc2cccc(-c3ccccc3)c2C)cc(OC)c1CN1CCCC[C@H]1C(=O)O`, the Potency was 20.9 µM (active).

As to `CN(C)c1cc(NC(=O)CNC(C)(C)C)c(O)c2c1C[C@H]1C[C@H]3[C@H](N(C)C)C(=O)C(C(N)=O)=C(O)[C@]3(O)C(=O)C1=C2O`, the “viability, % of control” value is 69.9% (inactive).

With `Cc1cc(Nc2cc(N)ncn2)c(=O)n2c1C(=O)NC21CCCCC1`, the Potency is 8.11 µM (active).

`C=CC(=O)N1CCC(CNc2ncnc(N)c2-c2ccc(Oc3ccccc3)cc2)CC1`: the Potency was 13.2 µM (active).

As for `CCn1c(=O)c(-c2ccc(Cl)cc2Cl)cc2cnc(Nc3ccc(N4CCNCC4)c(F)c3)nc21`, the Potency was 0.525 µM (active).

`OCCNC1CCCc2c1[nH]c1ccc(-c3ccccc3)cc21` (stereo not given): the Potency is 11.8 µM (active).

Regarding `COc1ccc(Cl)c(Nc2nc3ccccc3nc2NS(=O)(=O)c2cccc(NC(=O)C(C)(C)N)c2)c1`, the Potency was 7.42 µM (active).

As to `CN(C)CCN1C(=O)c2cccc3cc(NC(N)=O)cc(c23)C1=O`, the Potency is 2.95 µM (active).

As to `Nc1cc(C(F)(F)F)c(-c2nc(N3CCOCC3)nc(N3CCOCC3)n2)cn1`, the Potency is 3.72 µM (active).

As to `Cc1ccc(S(=O)(=O)Nc2cc(C(F)(F)F)ccc2C(=O)Nc2nc(-c3ccccc3)cs2)cc1`, the Potency was 8.33 µM (active).

For `Cc1noc(C)c1-c1ccc(-c2cc(C(N)=O)c(NC(N)=O)s2)c(O[C@H]2CCNC2)c1`, the “viability, % of control” value is 120% (inactive).

On to `CN[C@@H](C)C(=O)N[C@H](C(=O)N1CCC[C@H]1c1nc(C(=O)c2ccc(F)cc2)cs1)C1CCCCC1`, for which the Potency was 16.6 µM (active).

In the case of `C=C1C(=O)O[C@@H]2[C@H]3O[C@]3(C)CC/C=C(\C)CC[C@@H]12`, the Potency is 5.25 µM (active).

`CN(Cc1cnc2nc(N)nc(N)c2n1)c1ccc(C(=O)N[C@@H](CCC(=O)O)C(=O)O)cc1`: the Potency was 0.105 µM (active).

On to `CCn1c(N)c(C(=O)NC)c(=O)c2ccc(C#CC(C)(O)COC)nc21` (stereo not given), for which the Potency is 5.25 µM (active).

For `COc1ccc(C(=O)CC2(O)C(=O)Nc3c(Cl)ccc(Cl)c32)cc1` (stereo not given), the “viability, % of control” value is 2.33% (inactive).

Turning to `O=C(O)C1(Cc2cccc(Nc3nccs3)n2)CCC(Oc2cccc(Cl)c2F)CC1` (stereo not given), the Potency was 1.32 µM (active).

With `COc1cc(-c2cn(C)c(=O)c3cnccc23)c(OC)cc1CN(C)C`, the Potency was 4.17 µM (active).

For the molecule `CC[C@@H](Oc1cccc(CN(CCCOc2ccc(OC)cc2)c2nc3ccccc3o2)c1)C(=O)O`, the “viability, % of control” value is 134% (inactive).

As to `CN[C@@H]1C[C@H]2O[C@@](C)([C@@H]1OC)n1c3ccccc3c3c4c(c5c6ccccc6n2c5c31)C(=O)N[C@H]4O`, the Potency was 0.0215 µM (active).

Take `C#C[C@]1(O)CC[C@H]2[C@@H]3CCc4cc(O)ccc4[C@H]3CC[C@@]21C`: the Potency is 20.9 µM (active).

With `C=CC[N+]1([C@H]2C[C@H]3[C@@H]4CC[C@H]5C[C@H](O)[C@@H](N6CCOCC6)C[C@]5(C)[C@H]4CC[C@]3(C)[C@H]2OC(C)=O)CCCC1`, the “viability, % of control” value is 112% (inactive).

As to `Cc1cc(C(=O)Nc2cc(Nc3ccc4c(/C=C/c5ccccn5)n[nH]c4c3)ccc2F)n(C)n1`, the Potency is 16.6 µM (active).

As for `O=c1[nH]c(=O)n([C@H]2C[C@H](O)[C@@H](CO)O2)cc1F`, the Potency is 0.0742 µM (active).

With `c1ccc(Cn2c(-c3ccc(OCC(C4CCNCC4)n4c(-c5ccccc5)nc5ccccc54)cc3)nc3ccccc32)cc1` (stereo not given), the Potency was 8.33 µM (active).

On to `NC[C@H]1O[C@H](O[C@H]2[C@H](O)[C@@H](O[C@H]3O[C@H](CO)[C@@H](O)[C@H](N)[C@H]3O)[C@H](N)C[C@@H]2N)[C@H](N)C[C@@H]1O`, for which the “viability, % of control” value is 91.7% (inactive).

On to `Nc1nccc(-c2c(-c3ccc(F)cc3)ncn2C2CCN(Cc3ccon3)CC2)n1`, for which the Potency is 10.5 µM (active).

Take `N#Cc1c(N)nc(N)nc1N[C@H](c1nc2c(F)ccc(Cl)c2c(=O)n1-c1cccnc1)C1CC1`: the Potency is 3.32 µM (active).
